Assay [1] in a line: qHTS assay to identify aromatase inhibitors - cell viability counter screen (AID 743084).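 Also: cells stimulated with testosterone during compound exposure; nearly all actives have a fitted effect of over 55% in size.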 Also: potency is read from the fitted curve at half-maximal effect. Particulars: MCF-7 aro ERE viability, CellTiter-Fluor, 24 h; series mostly up to 70.3 µM.
Assay [2] is described as follows: qHTS assay to identify small molecule that activate the aryl hydrocarbon receptor (AhR) signaling pathway - cell viability counter screen (AID 743086). Also: nearly all actives have a fitted effect of over 45% in size. Also: potency is read from the fitted curve at half-maximal effect. As to conditions: HepG2-AhR-luc viability, CellTiter-Fluor, 24 h; series mostly up to 70.3 µM. An outline of the steps:
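HepG2-AhR-luc (HG2L7.5c1) cells, 4000/well, were preincubated 5 h at 37C, exposed to compound in qHTS format for 24 hr at 37C, then given CellTiter-Fluor for 30 min; viability was read as fluorescence in the reporter wells.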
A general note: Quantitative high-throughput screening tests each substance at several concentrations.

Assay [3] is described as follows: qHTS assay to identify small molecule antagonists of the peroxisome proliferator-activated receptor gamma (PPARg) signaling pathway - cell viability counter screen (AID 743194). Also: nearly all actives have a fitted effect of over 55% in size. Also: potency is read from the fitted curve at half-maximal effect. As to conditions: PPARg-bla HEK293H viability, CellTiter-Glo luminescence, 17 h; Potency: co-treated with 50 nM rosiglitazone unless noted; series mostly up to 62.6 µM. In outline: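 PPARg-UAS-bla HEK293H cells were plated, rested 5 h at 37 C, then treated with compounds plus rosiglitazone (50 nM final) for 17 h at 37 C; viability was then read by CellTiter-Glo luminescence after 30 min at room temperature.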

Assay [4] is described as follows: qHTS assay for small molecule agonists of the antioxidant response element (ARE) signaling pathway - cell viability counter screen (AID 743203; calls by dose curve; also: nearly all actives have a fitted effect of over 55% in size; also: potency is read from the fitted curve at half-maximal effect). As to conditions: ARE-bla HepG2 viability, CellTiter-Glo luminescence, 16 h; series mostly up to 73.3 µM. In outline: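 HepG2 cells carrying ARE-driven beta-lactamase; 2,000 cells/well; 5 hrs plating; compound pinned from DMSO; 16 hrs 37C/5% CO2; CellTiter-Glo added; 30 min RT; luminescence.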

Assay [5] can be described thus: qHTS assay for small molecule activators of the heat shock response signaling pathway - cell viability counter screen (AID 743209). Also: nearly all actives have a fitted effect of over 50% in size. Also: potency is read from the fitted curve at half-maximal effect. Particulars: HSE-bla HeLa viability, CellTiter-Glo luminescence, 5 h; series mostly up to 62.6 µM. In outline:
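Luminescence from CellTiter-Glo, added after the beta-lactamase FRET read, gave the viability signal. Cells were HSE-bla HeLa treated with DMSO-dissolved compounds for 5 h at 37 C following overnight plating.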

Assay [6] addresses Peroxisome proliferator-activated receptor gamma (Homo sapiens) (UniProt P37231). In words: qHTS assay to identify small molecule antagonists of the peroxisome proliferator-activated receptor gamma (PPARg) signaling pathway (AID 743191; calls by dose curve; also: nearly all actives have a fitted effect of over 30% in size; also: potency is read from the fitted curve at half-maximal effect). Particulars: HEK293H PPARg-UAS-bla, beta-lactamase ratio, antagonist, 17 h; series mostly up to 62.6 µM. An outline of the steps:
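GeneBLAzer PPARg UAS-bla HEK293H cells carrying a UAS-driven beta-lactamase reporter were plated at 3000 cells/well, preincubated 5 h at 37C, then given compound for 17 h at 37C; LiveBLAzer B/G FRET substrate was read after 1 h at room temperature.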

Assay [7] is described as follows: qHTS assay for small molecule agonists of the antioxidant response element (ARE) signaling pathway (AID 743202; active = well fitted activation curve with a large enough effect in the signal ratio in the repeat runs, not every such curve was filed as active; the % refers to the signal ratio; also: potency is read from the fitted curve at half-maximal effect). As to conditions: HepG2 ARE-bla reporter, beta-lactamase FRET, 16 h; series mostly up to 73.3 µM. In outline: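 Read-out: LiveBLAzer B/G FRET substrate fluorescence after 2 h at room temperature, following 16 h compound treatment at 37 C of HepG2 cells carrying an ARE-driven beta-lactamase reporter.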

Assay [8] in a line: qHTS assay for small molecule activators of the heat shock response signaling pathway (AID 743210; active = well fitted activation curve with a large enough effect in the signal ratio in the repeat runs, with a control signal flat, not every such curve was filed as active; the % refers to the signal ratio). As to conditions: HeLa HSE-bla reporter, beta-lactamase ratio, 5 h; series mostly up to 62.6 µM. An outline of the steps: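 HSE-bla HeLa cells (beta-lactamase reporter under heat shock response elements) were exposed to compounds for 5 h at 37 C, then loaded with LiveBLAzer B/G FRET substrate for 2.5 h at room temperature before fluorescence reading.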

The target in assay [9] is Peroxisome proliferator-activated receptor gamma (Homo sapiens) (UniProt P37231). In words: qHTS assay to identify small molecule agonists of the peroxisome proliferator-activated receptor gamma (PPARg) signaling pathway (AID 743094; active = well fitted activation curve with a large enough effect in the signal ratio in the repeat runs, not every such curve was filed as active; the % refers to the signal ratio; also: potency is read from the fitted curve at half-maximal effect). Particulars: HEK293H PPARg-UAS-bla, beta-lactamase FRET ratio, 17 h; series mostly up to 57 µM. In outline:
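Beta-lactamase FRET fluorescence was the read-out after a 1 h room-temperature substrate step, following 17 h compound treatment at 37C of HEK293H cells expressing a UAS-driven bla reporter responsive to PPARg.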

In assay [10] the target is Aryl hydrocarbon receptor (Homo sapiens) (UniProt P35869). As to the kind of experiment: qHTS assay to identify small molecule that activate the aryl hydrocarbon receptor (AhR) signaling pathway (AID 743085).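 Also: HG2L7.5c1 human HepG2 liver cells with stably integrated DRE-driven firefly reporter; nearly all actives have a fitted effect of over 15% in size.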 Particulars: HepG2 AhR-luc (HG2L7.5c1), luciferase, 24 h; series mostly up to 70.3 µM. In outline:
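Cell line HG2L7.5c1 (human hepatoma, 20× DRE-luc). Plated, 5 h 37C, compound/DMSO added, 24 h 37C. CellTiter-Fluor 30 min 37C → fluorescence; then ONE-Glo 30 min RT → luminescence.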

Where “and” joins values, the source holds several entries; their conditions need not be identical. Identical values can stand only once. Inconclusive results are not listed. Where a structure was tested more than once in an assay, its records may differ in their call. Calls of active or inactive are those of the source. Unless noted, calls follow the shape of the dose curve; as a rule, active = well fitted curve in the direction sought with a large enough effect in the repeat runs; inconclusive = weak or mixed curves; inactive = no such curve, though single readings can be large; an effect the other way counts as inactive or inconclusive.

Peroxisome proliferator-activated receptor gamma (Homo sapiens), sequence (P37231 whole entry, looked up): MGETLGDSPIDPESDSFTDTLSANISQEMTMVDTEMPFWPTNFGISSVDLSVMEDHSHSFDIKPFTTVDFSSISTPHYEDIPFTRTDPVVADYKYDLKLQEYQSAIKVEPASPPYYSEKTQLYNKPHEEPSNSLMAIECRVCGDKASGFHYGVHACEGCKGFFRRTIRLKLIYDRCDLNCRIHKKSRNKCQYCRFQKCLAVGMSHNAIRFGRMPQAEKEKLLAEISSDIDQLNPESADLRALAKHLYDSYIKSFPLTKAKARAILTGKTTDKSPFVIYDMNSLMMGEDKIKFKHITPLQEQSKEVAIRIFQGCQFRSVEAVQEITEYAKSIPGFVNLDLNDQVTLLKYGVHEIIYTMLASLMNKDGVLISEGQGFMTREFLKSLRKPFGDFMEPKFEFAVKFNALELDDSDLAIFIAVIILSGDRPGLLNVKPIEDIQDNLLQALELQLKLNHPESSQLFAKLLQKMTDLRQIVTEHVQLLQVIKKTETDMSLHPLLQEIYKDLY
Aryl hydrocarbon receptor (Homo sapiens), sequence (P35869 whole entry, looked up): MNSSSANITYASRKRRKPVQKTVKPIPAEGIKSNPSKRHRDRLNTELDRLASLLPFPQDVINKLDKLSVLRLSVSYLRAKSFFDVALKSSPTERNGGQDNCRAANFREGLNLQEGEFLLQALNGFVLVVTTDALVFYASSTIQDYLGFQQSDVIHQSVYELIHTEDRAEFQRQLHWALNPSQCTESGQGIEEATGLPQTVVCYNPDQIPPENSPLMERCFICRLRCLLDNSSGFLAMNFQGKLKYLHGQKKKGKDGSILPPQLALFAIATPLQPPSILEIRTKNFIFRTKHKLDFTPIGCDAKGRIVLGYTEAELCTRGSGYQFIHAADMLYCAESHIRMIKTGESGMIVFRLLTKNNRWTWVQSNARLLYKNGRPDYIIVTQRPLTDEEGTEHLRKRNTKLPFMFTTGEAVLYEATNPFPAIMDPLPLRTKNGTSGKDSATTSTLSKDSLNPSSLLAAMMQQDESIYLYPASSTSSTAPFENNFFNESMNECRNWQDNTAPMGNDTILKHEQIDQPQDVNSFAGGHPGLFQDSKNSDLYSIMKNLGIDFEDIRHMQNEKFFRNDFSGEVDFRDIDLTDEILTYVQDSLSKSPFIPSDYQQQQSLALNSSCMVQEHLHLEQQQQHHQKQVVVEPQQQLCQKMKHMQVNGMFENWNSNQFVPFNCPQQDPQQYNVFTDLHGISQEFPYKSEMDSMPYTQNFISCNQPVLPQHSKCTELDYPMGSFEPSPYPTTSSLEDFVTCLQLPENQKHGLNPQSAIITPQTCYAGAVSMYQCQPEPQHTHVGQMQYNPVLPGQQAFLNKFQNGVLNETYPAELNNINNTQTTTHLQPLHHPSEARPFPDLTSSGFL

On to `CC(C)(O)c1cnn2c(-c3ccc(F)c(-c4c(F)cccc4C#N)c3)cnc2n1`, for which the Potency entry in assay [1], in assay [2], in assay [3], in assay [4] and in [5] was “inactive” each time.

On to `FC(Cl)(Cl)Cl`, for which the Potency result in assay [1], in [2], in assay [6], in assay [7], in assay [4] and in [5] was “inactive” throughout. The Potency result in assay [8] is “inactive”.

Consider `C[C@H]1O[C@@H](O[C@H]2[C@@H](O)C[C@H](O[C@H]3[C@@H](O)C[C@H](O[C@H]4CC[C@@]5(C)[C@H](CC[C@@H]6[C@@H]5CC[C@]5(C)[C@@H](C7=CC(=O)OC7)CC[C@]65O)C4)O[C@@H]3C)O[C@@H]2C)C[C@H](O)[C@@H]1O`, for which the Potency entry in assay [1] and in assay [2] was “inactive” throughout. Further, the Potency is 10.9 nM (active) and 6 nM (active) in assay [4]; 87.7 nM (active) and 376 nM (active) in [5].

Regarding `CC(=O)[O-].[Tl+]`, the Potency entry in assay [1], in assay [3] and in assay [5] was “inactive” each time.

In the case of `[Cd+2].[Cl-].[Cl-]`, the Potency was 24.5 µM (active) in assay [1]; 2.19 µM (active) and 3.06 µM (active) in [2]; 1.55 µM (active) in assay [3]; 692 nM (active) and 545 nM (active) in [4].

On to `CC(=O)OC1(c2ccccc2)CCN(CCc2ccccc2)CC1`, for which the Potency entry in [1], in [9], in assay [4], in assay [5] and in [8] was “inactive” in each case.

Take `CC(C)[C@H](C(=O)OC(C#N)c1cccc(Oc2ccccc2)c1)c1ccc(OC(F)F)cc1` (some centres not stated): the Potency result in assay [1], in [2], in assay [6], in [7], in [4] and in assay [5] was “inactive” each time.

Take `Fc1ccc(Oc2ccnc3cc(Cl)cc(Cl)c23)cc1`: the Potency entry in assay [1] and in assay [6] was “inactive” throughout. The results for the Potency in assay [9] and in [7] were 43.6 µM (active) and 12.2 µM (active), respectively.

Consider `N#CCCC(Br)(C#N)CBr` (configuration not stated), for which the Potency in assay [1] is 27.3 µM (active); in assay [5], 49 µM (active).

Regarding `Cc1cc(SCc2sc(-c3ccc(C(F)(F)F)c(F)c3)nc2C)ccc1OCC(=O)O`, the Potency result in assay [10] and in assay [2] was “inactive” throughout. Also, the Potency in assay [9] is 2.45 µM (active); in [3], 49 µM (active).

As for `OC(c1ccc(Cl)cc1)(c1ccc(Cl)cc1)C(Cl)(Cl)Cl`, the values for the Potency in [1], in assay [3] and in assay [4] were 61.1 µM (active), 15.5 µM (active) and 43.3 µM (active), respectively. Besides, the Potency entry in assay [2] is “inactive”.

On to `CN(C)S(=O)(=O)N(SC(F)(Cl)Cl)c1ccccc1`, for which the Potency in assay [1] was 27.3 µM (active); in assay [2], 61.1 µM (active); in assay [4] it was 8.63 µM (active).

Consider `CC1(C)C(/C=C(\Cl)C(F)(F)F)C1C(=O)OC(C#N)c1cccc(Oc2ccccc2)c1` (configuration not stated), for which the Potency entry in assay [1], in assay [2], in assay [3], in assay [7], in assay [4] and in [5] was “inactive” throughout.

As for `CCCN(CC)CC1COC2(CCC(C(C)(C)C)CC2)O1` (configuration not stated), the Potency entry in assay [1], in assay [3], in assay [4], in assay [5] and in [8] was “inactive” throughout.

On to `COc1ccc(N)cc1N`, for which the Potency was 12.6 µM (active) in assay [1]; 19.9 µM (active) and 29.4 µM (active) in assay [4]; 8.01 µM (active) in [5].

Consider `CCCN(CCC)CCc1c[nH]c2ccccc12`, for which the Potency result in [1], in [9], in assay [6], in assay [3], in [4] and in assay [5] was “inactive” each time.

With `Oc1ccc(C(=C(Cl)Cl)c2ccc(O)cc2)cc1`, the Potency in [1] is 48.5 µM (active); in [6] it was 17.3 µM (active); in assay [7], 24.3 µM (active). Moreover, the Potency entry in assay [2] and in [5] was “inactive” in each case.

In the case of `CC(=O)Nc1ccc2c(c1)Cc1ccccc1-2`, the Potency entry in assay [1], in assay [9], in [6], in [3], in [4] and in assay [5] was “inactive” in each case. Besides, the Potency entry in assay [8] is “inactive”. In addition, the Potency in [7] is 27.7 µM (active).

As for `CCCOCC(=Nc1ccc(Cl)cc1C(F)(F)F)n1ccnc1`, the Potency is 12.2 µM (active) in [1]; 54.4 µM (active) in [2]; 11 µM (active) in assay [3]; 13.7 µM (active) in assay [4]; 12.3 µM (active) in assay [5].

As for `C=CC(=O)OCC(COC(=O)C=C)(COC(=O)C=C)COC(=O)C=C`, the Potency in assay [1] was 2.73 µM (active); in assay [2], 19.3 µM (active); in assay [4], 43.3 µM (active); in assay [5], 2.45 µM (active).

Consider `CCCCCCCCCCCCCCCC[N+](C)(C)C`, for which the Potency is 29.5 µM (active) and 68.6 µM (active) in [1]; “inactive and 68.6 µM (active)” in assay [2]; 29.5 µM (active) and 24.3 µM (active) and 29.8 µM (active) in [4]; 21.1 µM (active) and 43.6 µM (active) in assay [5].

With `O=CC(Br)(Br)Br`, the Potency in assay [1] was 6.84 µM (active); in assay [2] it was 48.4 µM (active); in assay [7] it was 1.72 µM (active); in assay [4] it was 54.3 µM (active); in assay [5], 6.14 µM (active).

`COC12CC[C@@]3(C[C@@H]1C(C)(O)C(C)(C)C)[C@H]1Cc4ccc(O)c5c4[C@@]3(CCN1CC1CC1)[C@H]2O5` (some centres not stated): the Potency was 60.7 µM (active) in assay [1] and 68.1 µM (active) in [4]. The Potency result in assay [3] was “inactive”.

As for `CC(C)(C)C(O)/C(=C\c1ccc(Cl)cc1Cl)n1cncn1` (configuration not stated), the Potency in assay [1] was 74 µM (active); in assay [6] it was 52.8 µM (active); in assay [4], 74 µM (active). Further, the Potency result in assay [5] is “inactive”.

`c1ccc(OCC2CO2)cc1` (configuration not stated): the Potency result in [1], in [2], in assay [3], in assay [7], in [4] and in assay [5] was “inactive” in each case.

`CCOCCOC(C)=O`: the Potency result in assay [1], in [2], in assay [3], in assay [4] and in [8] was “inactive” throughout.

For the compound `CC(=O)c1cc(C(C)(C)C)cc2c1CCC2(C)C`, the Potency result in [10], in assay [2], in assay [9], in assay [6], in assay [3] and in assay [7] was “inactive” each time. In addition, the Potency entry in assay [4] was “inactive”.

With `CN(C)C(=S)S`, the Potency in [1] was 14 µM (active) and 764 nM (active) and 4.86 µM (active); in [5] it was 5 µM (active) and inactive and 2.19 µM (active). In addition, the Potency result in assay [3] and in assay [4] was “inactive” each time.

As for `O=C(CCl)Nc1ccccc1`, the Potency in [1] was 27.3 µM (active); in [7], 4.33 µM (active); in assay [5], 43.6 µM (active).

In the case of `S=C(SSC(=S)N1CCCCC1)N1CCCCC1`, the results for the Potency in assay [1] and in assay [5] were 0.944 µM (active) and 0.106 µM (active), respectively. Also, the Potency entry in assay [3] and in assay [4] was “inactive” each time.

For `C=CCC1=C(C)C(OC(=O)C2C(C=C(C)C)C2(C)C)CC1=O` (configuration not stated), the Potency in assay [1] was 25.8 µM (active); in [3], 58.3 µM (active); in assay [4], 51.5 µM (active); in assay [5], 46.3 µM (active).

The values above are taken from PubChem BioAssay (Tox21).
